Test results as given in the supplement of paper PMC6555819.

Assays:
Assay in all cases: PBM binding z-score (relative to random genomic background probes); higher = stronger binding; sequences stand for … in GC…GCGATTGACAGCGTAGAATGAAGG
[1] = tested on: FXR:RXRa (NR concentration 270 nM, RXRa partner concentration 90 nM)
Outline: (§1)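 Ligand-free nuclear receptor dimers were applied to custom Agilent 4×180K protein-binding microarrays whose double-stranded probes carried direct-repeat seeds, single-nucleotide variants, half-site ablations and random human genomic background sequences in 34-nt variable regions. Incubation lasted 1 h. Binding z-scores were computed against the random background probes from regression-normalized fluorescence.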

[2] = tested on: LXRa:RXRa (NR concentration 270 nM, RXRa partner concentration 90 nM)
Outline: as §1

[3] = tested on: LXRa homodimer (NR concentration 270 nM)
Outline: as §1

[4] = tested on: LXRb:RXRa (NR concentration 270 nM, RXRa partner concentration 90 nM)
Outline: as §1

[5] = tested on: LXRb homodimer (NR concentration 270 nM)
Outline: as §1

[6] = tested on: PPARa:RXRa (NR concentration 270 nM, RXRa partner concentration 90 nM)
Outline: as §1

[7] = tested on: PPARg:RXRa (NR concentration 180 nM, RXRa partner concentration 90 nM)
Outline: as §1

[8] = tested on: PPARg:RXRa 270nM:90nM, anti-RXR (NR concentration 270 nM, RXRa partner concentration 90 nM)
Outline: as §1

[9] = tested on: PPARg:RXRa 30nM:10nM, anti-RXR (NR concentration 30 nM, RXRa partner concentration 10 nM)
Outline: as §1

[10] = tested on: PPARg:RXRa 90nM:30nM, anti-RXR (NR concentration 90 nM, RXRa partner concentration 30 nM)
Outline: as §1

Sequence	PBM binding z-score [1]	PBM binding z-score [2]	PBM binding z-score [3]	PBM binding z-score [4]	PBM binding z-score [5]	PBM binding z-score [6]	PBM binding z-score [7]	PBM binding z-score [8]	PBM binding z-score [9]	PBM binding z-score [10]
TCTATTAGTTTATTAGGGCAACCGAAACAGCGGA	1.14	0.997	1.69	1.25	2.21	2.4	1.56	3.07	3.87	3.33
AGAATGAGGTTATACGTTGATCAGGGAAGAAAGT	2.25	1.89	0.234	1.66	0.0742	3.37	2.03	2.34	1.01	1.78
TTACCAAGGTGAAAGATCGTTGATGCACGCCTTG	0.552	0.392	-0.574	0.286	-0.696	2.36	2.97	3.92	2.25	3.77
CGAACTAGGTCAGAACAGGACAGTGGAGGATGAT	1.69	0.958	-0.201	0.242	-0.2	2.93	5.08	4.33	1.86	3.73
CCATACAGGTGAAAGGTAACTCAGTCTGGTACGC	0.917	0.86	0.0219	1.34	0.147	4.47	7.97	7.64	6.75	8.48
TAGCCTAGGTCATGGTCCAGTATACCACGCGAAC	3.98	3.17	0.367	2.57	-0.0302	3.96	3.3	3.12	0.835	1.94
CCGACTGTGGCATAAGGTTACCATAAGCCAGCCC	0.578	2.4	0.142	1.07	-0.834	1.36	0.99	1.57	-0.0445	0.844
CCTACTGGGACAAAAAGGTCATTGATGCCGATAA	3.77	4.52	4.09	4.16	0.878	4.96	3.4	4.19	2.01	3.72
TCATATCGGTAAAGGTGAAAGTCGAACGATATGA	0.139	1.31	-0.173	1.35	-0.304	2.77	1.89	3.12	3.8	3.48
CCTAGTTGGTCTAGGTCACACACGCTATAGGTAC	1.54	1.66	1.3	1.68	0.465	2.18	1.42	1.53	0.318	0.958
TCATATAGGTAAAAGGTGAGAGTCGGTGTGGTAA	1.07	1.56	-0.0844	1.55	0.0234	4.75	8.85	8.5	7.77	10
TCTAGTTTGTCAAAGGTCACACACTCGAAATGCG	6	5.79	5.08	5.68	2	6.11	8.39	8.19	7.6	8.39
TCGAGTAGGTTTCCAATGGGGCATTCAGCTTTCT	0.0114	-0.0745	-0.502	0.0167	-0.0602	-0.255	-0.735	0.178	0.836	0.304
CCGATTGGGGCAAGGTTACCATAACGCACAGCCA	0.189	0.481	-0.246	0.649	-1.05	1.28	1.44	1.49	0.0472	0.943
TCTAGTTGGTCAAACGTCACACACTCGAAATGCG	0.778	0.664	0.422	0.693	0.281	2.06	3.61	4.92	4.37	5.13
TATACCGGGTCAAAGGCCAGAGTACGAATGTCGA	5.68	5.19	1.56	3.95	1.32	6.35	8.61	7.39	6.12	7.45
TCTGCTAGGTCAACGGTGGTCAGCTAATCTGCTA	3.59	2.75	-0.0402	1.6	-0.0139	3.54	3.35	3.81	2.45	3.42
CCAGCTAGGTCATGGTCAGCTAATCTACAGTATG	3.52	2.28	0.125	1.63	-0.361	3.57	2.98	3.29	0.995	2.17
AGAATGAGGTTCCCAAAGATCAGGGAAACGCTTG	-0.395	-0.315	-0.36	-0.576	-0.694	0.11	0.423	0.0468	0.142	0.0809
CATACAGCGTCAGCTAGGCCAGAGTAGGGACGGC	-0.554	-0.839	-0.547	-1.42	-0.647	-1.05	0.332	-0.936	-0.344	-0.884
GCTCGGAGGACAAGGACAGAGCTTTGTCCGTAGA	-0.454	-0.825	-0.708	-0.936	-1.44	-0.604	-0.644	-0.934	-1.21	-1.04
CAAACTAGGTCACGAAACGTCAAAGTCGAATGAC	4.62	3.49	0.329	2.55	0.542	5.24	9.06	7.26	5.44	7.36
AGAATGAGGTTATAAGTAGATCAGGGAAGAAAGT	1.94	1.59	0.0372	1.73	0.269	2.96	2.67	2.94	1.34	2.45
ACTTACGGGTCAACGAGGTTATAGCGCGCGTATA	6.93	5.04	0.711	4.5	0.647	5.73	5.68	5.59	2.17	4.49

Sequence	PBM binding z-score [1]	PBM binding z-score [2]	PBM binding z-score [3]	PBM binding z-score [4]	PBM binding z-score [5]	PBM binding z-score [6]	PBM binding z-score [7]	PBM binding z-score [8]	PBM binding z-score [9]	PBM binding z-score [10]
ACTATTAGTTGAGACTAGGGCAACCGATAGGTTG	-0.2	-0.21	-0.416	-0.304	0.0178	0.296	0.679	0.33	0.227	-0.101
CAGCCCAGGTCAGGGCCAGTATAGGAGGAACGTT	2.46	1.34	-0.516	1.01	-0.951	2.27	0.962	0.716	-0.353	0.469
TCTATTAGTTGAAGGGCAACCGACGAGTCCGTTT	0.607	1.21	0.32	0.682	0.453	0.751	0.154	2.11	3.61	2.69
TCTCGGAGGACACGAAGGTCGGAGCTTTCCAGAG	0.628	-0.0853	-0.898	-0.334	-1.43	0.339	-0.0942	1.17	1.87	1.67
ATACGAAGGTGATCGTGAGGTCGTTGATACTAAC	1.79	1.18	0.283	0.729	-0.403	1.47	0.5	0.532	0.382	0.531
ACTATTAGTTAAGACGAGGGCAACCGATAGGTTG	0.44	0.122	0.165	0.211	0.232	0.271	0.646	-0.109	-0.17	-0.186
GCTGCTAAGTCAACTGATGGTCAGCTAAAGCTCG	-0.765	-0.562	-0.539	-0.754	-1.04	-0.555	-0.342	-0.538	-0.793	-0.507
CAAACTAGGTCAAGGTCAAGGTCGGTTTGTGCCA	6.47	5.41	3.72	4.28	0.954	6	9.57	7.87	6.34	8.36
CCGACTGGGGCAGAAAGGTTACCATACCATCCGG	0.35	0.432	-0.092	0.947	-1.04	2.03	1.69	2.6	0.687	2.03
ACTAGTTGGTCAGCCGAGGTCACACACAATTCGG	3.43	3	2.4	3.32	0.882	3.85	2.34	2.6	0.926	2.06
CGTCCAAGGTCAATGCTAGGTCAGAGAAAGCATT	6.97	5.95	2.67	4.32	0.8	5.25	4.39	4.86	1.59	3.76
TGTAGCAGGCCAGAGGGTCACTCAAGAGGTACGG	0.921	0.677	-0.568	0.665	-1.21	2.15	1.51	2.46	0.493	1.83
CAAACTAGGTCACAGAGGTCACAGTCCGTGCGTA	6.73	6.02	6.09	5.37	1.35	6.43	10.1	8.04	6.43	8.12
ACATGTAGGTTAGCTGGGGTCATTCAGACTAGGC	5.12	5.55	2.93	4.9	1.56	4.85	4.21	4.58	1.87	3.39
CTCGAAAGGTCGGTTGAGGTAAGTATACGGATAA	1.93	1.41	-0.197	1.28	-0.165	2.34	0.4	0.787	0.0171	0.608
CAAACTAGGTCAAAGGTCATAGTCGAGCCAACCA	7.9	6.85	5.6	6.78	2.18	7.62	14	11.2	12.9	13.1
CGAACTAGGTCATTGACAGGACAGTTAATAGTAA	4.35	3.12	0.774	2.36	0.0885	4.66	7.39	6.51	3.39	5.59
CGAACGAGGACATGAGTTGATAGCAAATGCCGAT	0.0885	-0.189	-0.104	-0.698	-0.657	-0.417	0.982	0.127	0.435	0.242
CCGACTGGGGCAAGGATACCATAACGCACAGCCA	-0.419	-0.243	-0.0407	-0.588	-1.01	0.158	1.6	1.16	-0.149	0.515
TGTCAAAGTTCAAAGGTAACGTGAGTATCCACAC	6.92	6.79	4.59	4.91	1.54	5.99	8.97	7.93	6.04	7.73
CTCGTAAGGTCGGTTGAGGTGAGTATACGGATAA	2.14	1.03	-0.261	0.701	-0.404	1.46	0.0124	0.578	-0.175	0.326
CAAACTAGGTCAAAGATCAAAGTCGAGCCAACCA	4.71	3.87	0.503	3.15	0.553	6.47	11.6	9.58	9.42	10.6
TCTATTAGTTGATTAGGGCAACGGAAACAGCGGA	0.551	0.44	0.103	0.473	0.812	0.801	0.284	1.99	3.35	3
AGAATGACGTTATACGTAGATCAGGGAAGAAAGT	-0.751	-0.685	-0.265	-0.753	-0.294	-0.611	0.583	-0.509	-0.197	-0.37
